TrxR1 substrate: qHTS Assay for Substrates of Mammalian Selenoprotein Thioredoxin Reductase 1 (TrxR1): qHTS; Thioredoxin reductase 1, cytoplasmic (Rattus norvegicus), O89049; AID 588456, 2011; purified TrxR1 substrate turnover, NADPH consumption readout; hit rate 0.01% among 390,000; Potency, µM (highest dose often 114 µM), inactives show at the top dose activity change, negative = substrate turnover; note: potency is the fitted concentration of half-maximal effect; % is set by controls: 0 for no effect and ±100 for the full control effect; nearly all actives have a fitted effect of over 50% in size
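Rat TrxR1, dispensed at 90 nM, was prereduced with 400 uM NADPH (final) for 5 min at ~22 deg C, then incubated with compound 15 min before 400 uM selenite. A first-read NADPH fluorescence drop versus no-compound background flagged substrates.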
rTrxR1 inhibitor: qHTS Assay for Inhibitors of Mammalian Selenoprotein Thioredoxin Reductase 1 (TrxR1): qHTS; recombinant rTrxR1, NADPH fluorescence consumption, selenite substrate; Potency, µM (doses to about 114 µM), inactives show at the top dose activity change, negative = inhibition, actives largely listed as inhibitors; Thioredoxin reductase 1, cytoplasmic (Rattus norvegicus), O89049; hit rate 1% among 390,000; AID 588453, 2011; note: potency is the fitted concentration of half-maximal effect; % is set by controls: 0 for no effect and ±100 for the full control effect; nearly all actives have a fitted effect of over 65% in size
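Rat TrxR1 (90 nM in the dispensed reagent) was pre-reduced with 400 uM NADPH for 5 min at room temperature, then incubated with compound for 15 min. After 400 uM selenite was added, NADPH fluorescence (Ex 340/Em 450 nm) was followed for 8 min.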
Apoferritin bind: qHTS Assay for Identification of Novel General Anesthetics | Ferritin light chain (Equus caballus), P02791 | apoferritin/1-aminoanthracene competitive binding, fluorescence | Potency, µM (series often up to 77.5 µM), without a hit: at the top dose activity change, negative = displacement, actives largely listed as inhibitors | hit rate 0.074% among 350,000 | AID 485281, 2010; note: potency is the fitted concentration of half-maximal effect; % is set by controls: 0 for no effect and ±100 for the full control effect; nearly all actives have a fitted effect of over 20% in size
Target sequence (P02791 2-175 limits assumed): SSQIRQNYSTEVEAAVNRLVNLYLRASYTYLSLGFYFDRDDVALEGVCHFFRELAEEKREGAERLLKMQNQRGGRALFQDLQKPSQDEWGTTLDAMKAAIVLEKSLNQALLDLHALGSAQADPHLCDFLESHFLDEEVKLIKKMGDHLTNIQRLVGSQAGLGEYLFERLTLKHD
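10 uM apoferritin + 50% sat. 1-AMA, PBS; cpd 10 min RT; Ex380/Em535 endpoint; normalized to free probe vs complex; 4-param Hill fit; propofol titration as pos. ctrl.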
ALOX12 inh: Primary qHTS assay for inhibitors of human arachidonate 12S-lipoxygenase (ALOX12): Round 2. hit rate 1.1% among 580,000. Potency, µM (highest dose often 108 µM), for inactives: at the highest dose activity change, negative = inhibition, actives largely listed as inhibitors. purified 12hLO, xylenol orange hydroperoxide absorbance. Polyunsaturated fatty acid lipoxygenase ALOX12 (Homo sapiens), P18054; note: potency is the fitted concentration of half-maximal effect; % is set by controls: 0 for no effect and ±100 for the full control effect
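Purified human 12hLO at 150 nM in 25 mM Hepes, 0.01% Triton X-100, pH 7.0, preincubated 15 min at room temperature with compound. Reaction started with 40 uM arachidonic acid, 30 min at room temperature. Hydroperoxide measured by Fe-xylenol orange, 573/405 nm absorbance ratio.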
GRP78 ERSR act: qHTS for Inducers of the Endoplasmic Reticulum Stress Response (ERSR) in Human Glioma: qHTS | U87-MG GRP78 promoter luciferase reporter, 16 h | Potency, µM, inactives show at the top dose activation, usual class: activators | hit rate 0.02% among 420,000; note: potency is the fitted concentration of half-maximal effect; series mostly up to about 76 µM; % of control where 0% means no effect; nearly all actives have a fitted effect of over 35% in size
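Stably transfected U87-MG glioma cells carrying a GRP78-based luciferase sensor; 16 h compound incubation. Luminescence end-point read 10 min after Bright-Glo addition at room temperature.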
mIDH1 inhibitor: qHTS for Inhibitors of mutant isocitrate dehydrogenase 1 (IDH1): qHTS | Isocitrate dehydrogenase [NADP] cytoplasmic (Homo sapiens), O75874 | IDH1-R132H enzyme, NADPH consumption, diaphorase/resazurin fluorescence | Potency, µM (top dose mostly 76.6 µM), for the others: at the top dose activity change, negative = inhibition, usual class: inhibitors | hit rate 0.093% among 390,000 | AID 602179, 2012; note: potency is the fitted concentration of half-maximal effect; % is set by controls: 0 for no effect and ±100 for the full control effect; nearly all actives have a fitted effect of over 65% in size
Target sequence (O75874 whole entry R132H, stated change not applied): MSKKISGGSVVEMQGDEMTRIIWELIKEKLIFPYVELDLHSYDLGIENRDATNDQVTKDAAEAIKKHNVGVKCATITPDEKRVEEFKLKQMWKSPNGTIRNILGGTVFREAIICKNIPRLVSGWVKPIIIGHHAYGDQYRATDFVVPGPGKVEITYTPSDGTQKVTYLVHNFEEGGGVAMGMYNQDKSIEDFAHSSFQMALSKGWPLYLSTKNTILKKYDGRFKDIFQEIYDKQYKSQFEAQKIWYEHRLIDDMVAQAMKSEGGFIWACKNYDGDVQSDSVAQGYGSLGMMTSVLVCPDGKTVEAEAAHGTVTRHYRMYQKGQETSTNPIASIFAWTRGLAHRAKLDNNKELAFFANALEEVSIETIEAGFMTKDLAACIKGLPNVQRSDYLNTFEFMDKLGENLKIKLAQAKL
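IDH1-R132H (0.5 ug/mL) preincubated 30 min with compound, then NADPH (0.016 mM) and alpha-KG (2 mM) added; 80 min at RT, pH 7.5. Remaining NADPH coupled via diaphorase/resazurin to fluorescence (540/590 nm); concentration-response curves normalized to no-enzyme control.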
IDH1 autofl: qHTS for Inhibitors of mutant isocitrate dehydrogenase 1 (IDH1): Cherrypicks Autofluorescence Interference; shares compounds with mIDH1 inhibitor; Resorufin detection reagent fluorescence interference, cell-free; inhibition of signal, % at 51.2 µM; 750 tested, under 10 active; AID 623980, 2012;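 note: 0% = wells with normal resorufin and full inhibition = wells lacking resorufin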
WT IDH1 inh: qHTS for Inhibitors of mutant isocitrate dehydrogenase 1 (IDH1): Cherrypicks in WT IDH1 | shares compounds with mIDH1 inhibitor | Potency, µM (highest dose often 115 µM), for inactives: top-dose activity change, negative = inhibition, hits mostly inhibitors | WT IDH1 enzyme, NADPH diaphorase/resazurin fluorescence | hit rate 9% among 750;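 note: potency is the fitted concentration of half-maximal effect; 0% = full WT IDH1 enzyme control and full inhibition = no enzyme wells; nearly all actives have a fitted effect of over 55% in size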
Target sequence (O75874 whole entry, looked up): as the sequence (O75874 whole entry R132H, stated change not applied) above, with H132R counted along it
IDH1 R132H conf: qHTS for Inhibitors of mutant isocitrate dehydrogenase 1 (IDH1): Confirmation of Cherrypicks. shares compounds with mIDH1 inhibitor. hit rate 83% among 750. IDH1 R132H enzyme, NADPH diaphorase/resazurin fluorescence. Potency, µM (series often up to 76.6 µM), without a hit: top-dose activity change, negative = inhibition, usual class: inhibitors. AID 624002, 2012; note: potency is the fitted concentration of half-maximal effect; nearly all actives have a fitted effect of over 50% in size
An asterisk follows results filed as active; [ ] = another dose, or the depositor's remark. Most compounds without a hit are left out; they make up all but 1.7% or so of the library. Calls come from the whole dose curve; as a rule, active = well fitted curve in the direction sought with a large enough effect; inconclusive = small, poorly fitted or top-dose-only effect, or another doubt; inactive = no such curve, though single readings can be large; an effect the other way counts as inactive or inconclusive.

Screening O=C(Oc1ccc2c(c1)O/C(=C\c1ccncc1)C2=O)c1ccccc1 returned TrxR1 substrate -20%, rTrxR1 inhibitor inconclusive, Apoferritin bind 93%, ALOX12 inh -27%, GRP78 ERSR act -1%, mIDH1 inhibitor 52µM*, IDH1 autofl 3, WT IDH1 inh 1% and IDH1 R132H conf 35µM*.
For CCN(CC)C(=O)c1sc(NC(=O)C2CCCCC2)c(C(=O)OC)c1C the results were ALOX12 inh 2%.
Screening COc1ccc(Nc2c3c(nc4ccc(NC(=O)/C=C/c5cc(OC)c(OC)c(OC)c5)cc24)CCCC3)cc1OC returned TrxR1 substrate -4%, rTrxR1 inhibitor 6%, Apoferritin bind -11%, ALOX12 inh -8%, GRP78 ERSR act -11%, mIDH1 inhibitor inconclusive, IDH1 autofl -6, WT IDH1 inh 7% and IDH1 R132H conf inconclusive.
Screening CCc1nc2c(OCc3ccccc3C)cccn2c1N(C)C(=O)C1CC1 returned ALOX12 inh -1% and GRP78 ERSR act 0%.
COc1cccc([S+](=O)([O-])N2CCCC3(C2)C(=NC2CCCC2)NC(=O)N3c2cccnc2)c1 (centres undefined) was read as ALOX12 inh 7%[6.33 µM].
`CCS(=O)(=O)N1CCN(C(C)CCc2ccccc2)CC1` (centres undefined) gave TrxR1 substrate 9%[57.1 µM], rTrxR1 inhibitor 7%[57.1 µM], Apoferritin bind 2%, ALOX12 inh inconclusive, GRP78 ERSR act -5% and mIDH1 inhibitor 9%.
Screening CC(C)(C)NS(=O)(=O)c1cccc(NC(=O)c2ccc(NC(=O)C3CC3)cc2)c1 returned ALOX12 inh 18%.
Screening Cc1ccc(-n2ncc3c(=O)[nH]c(SCC(=O)N4CCCc5ccccc54)nc32)cc1 returned TrxR1 substrate 9%[57.1 µM], rTrxR1 inhibitor 12%, Apoferritin bind 41%, ALOX12 inh 29%, GRP78 ERSR act -3%, mIDH1 inhibitor inconclusive, IDH1 autofl -6, WT IDH1 inh 10% and IDH1 R132H conf 28µM*.
`Cc1cc(C)cc(N(C(=O)c2sc(C)nc2C)C(C(=O)NCc2ccco2)c2ccccc2)c1` (centres undefined) gave TrxR1 substrate -10%, rTrxR1 inhibitor 5%, Apoferritin bind 1%, ALOX12 inh -17%, GRP78 ERSR act -2%, mIDH1 inhibitor inconclusive, IDH1 autofl -10, WT IDH1 inh 9% and IDH1 R132H conf 13µM*.
For COCc1ccc(-c2c(-c3ccsc3)oc(=O)c3cc(OC)c(OC)cc23)cc1 the results were TrxR1 substrate 6%[57.1 µM], rTrxR1 inhibitor 8%[57.1 µM], ALOX12 inh -3%, GRP78 ERSR act -2%, mIDH1 inhibitor 16µM*, IDH1 autofl 6, WT IDH1 inh 1% and IDH1 R132H conf 10µM*.
COc1ccc(-c2c(NC(=O)c3cccs3)oc3ccc(Cl)cc3c2=O)cc1OC was read as ALOX12 inh -47%.
For Cc1ccc2c(c1)c1c3n2CCN(C(=O)CCl)C3CCC1 (centres undefined) the results were TrxR1 substrate 10%, rTrxR1 inhibitor 7.9µM*, Apoferritin bind 3%, ALOX12 inh 11µM*, GRP78 ERSR act -13%, mIDH1 inhibitor 46µM*, IDH1 autofl -1, WT IDH1 inh inconclusive and IDH1 R132H conf 16µM*.
For COc1ccc(OC)c(-c2nnc3n2N=C(c2ccc(OC)c(OC4CCCC4)c2)CS3)c1 the results were TrxR1 substrate -4%[57.1 µM], rTrxR1 inhibitor 2%[57.1 µM], ALOX12 inh inconclusive, GRP78 ERSR act -3%, IDH1 autofl 0, WT IDH1 inh 2% and IDH1 R132H conf 14µM*.
CC(C)Cn1c(SCC(=O)Nc2ccc3c(c2)OCO3)nc2cc(Cl)ccc2c1=O was read as ALOX12 inh 3%.
For COc1cc(NS(=O)(=O)c2ccc(NC(=S)NC(=O)/C=C/c3ccc(F)cc3)cc2)ncn1 the results were TrxR1 substrate -5%, rTrxR1 inhibitor inconclusive, Apoferritin bind 42%, ALOX12 inh -11%, GRP78 ERSR act -3%, mIDH1 inhibitor 6.6µM*, IDH1 autofl -8, WT IDH1 inh 11µM* and IDH1 R132H conf 1.4µM*.
Screening Cc1cccc(N=C2Sc3nc4c(C)c(C)ccc4cc3CN2CCN2CCOCC2)c1 returned TrxR1 substrate -5%, rTrxR1 inhibitor 3%, Apoferritin bind inconclusive, ALOX12 inh inconclusive, GRP78 ERSR act -3%, mIDH1 inhibitor inconclusive, IDH1 autofl 8, WT IDH1 inh 5% and IDH1 R132H conf 11µM*.
Screening COc1ccc(-n2c(-c3ccc(Cl)cc3Cl)n[nH]c2=S)c(OC)c1 returned TrxR1 substrate -1%, rTrxR1 inhibitor -21%, Apoferritin bind -11%, ALOX12 inh inconclusive, GRP78 ERSR act -3%, mIDH1 inhibitor 46µM*, IDH1 autofl -8, WT IDH1 inh 2% and IDH1 R132H conf -8%.

Screens: PubChem BioAssay, National Center for Advancing Translational Sciences (NCATS)
